From PubChem BioAssay AID720582 (The Scripps Research Institute Molecular Screening Center, 2013)
About 2,300 (0.62%) of roughly 370,000 compounds were called active. The sample as a whole holds a higher share of actives than the screen did. A number with no mark means an inactive call.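 The calls were made as follows: active = inhibition above a per-campaign cutoff equal to the mean of compounds falling between control-based bounds plus 3 SD (cut at about 20% in these data); inactive = the rest.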

molecular target: Disintegrin and metalloproteinase domain-containing protein 10 (Homo sapiens) (UniProt O14672); assay: blockers of ADAM10 peptide cleavage – biochemical, QFRET, HTS, primary screen (AID 720582); conditions: recombinant ADAM10, EDANS/DABCYL FRET peptide cleavage, 3 h; at 7 µM; hits give high values;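 also: 0% = DMSO wells while the 100% control is not disclosed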
Sequence (O14672 214-748 limits assumed): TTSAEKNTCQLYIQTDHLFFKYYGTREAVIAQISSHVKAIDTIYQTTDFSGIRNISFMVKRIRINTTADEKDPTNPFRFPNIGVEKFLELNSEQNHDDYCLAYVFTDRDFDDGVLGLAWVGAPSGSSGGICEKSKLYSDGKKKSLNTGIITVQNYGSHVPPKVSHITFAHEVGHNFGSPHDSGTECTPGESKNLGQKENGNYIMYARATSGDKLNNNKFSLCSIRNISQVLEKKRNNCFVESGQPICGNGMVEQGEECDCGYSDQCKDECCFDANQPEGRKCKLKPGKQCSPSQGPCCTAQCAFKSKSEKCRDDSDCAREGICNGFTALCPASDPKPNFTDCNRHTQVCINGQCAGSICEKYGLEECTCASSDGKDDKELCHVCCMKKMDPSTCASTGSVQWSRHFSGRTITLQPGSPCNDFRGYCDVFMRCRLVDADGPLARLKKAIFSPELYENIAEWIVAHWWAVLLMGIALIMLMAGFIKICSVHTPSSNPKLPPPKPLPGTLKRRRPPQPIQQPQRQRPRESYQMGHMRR

Q: With `COc1cccc(C2CC(c3ccccc3)=NN2S(=O)(=O)c2ccccc2)c1OC` (stereo not given) as the compound, how does the inhibition read?
A: The inhibition was 29.9% (active).

Q: Which inhibition does the source give for `Cc1ccc(CC(=O)Nc2ccc(S(=O)(=O)N3CCOCC3)cc2)cc1C` here?
A: The inhibition was 9.05%.

Q: How did the inhibition turn out when `O=C1[C@H]2[C@@H](c3ccc(C(F)(F)F)cc3)N[C@]3(CCCN(Cc4ccc(Cl)cc4)C3=O)[C@H]2C(=O)N1Cc1ccccc1` was run?
A: Its inhibition is 17.5%.

Q: How did the inhibition turn out when `NS(=O)(=O)c1ccc(NC(=S)NC(=O)c2cccnc2)cc1` was run?
A: Its inhibition is -8.74%.

Q: For `Cc1ccc(N(NC(=O)C(C)(C)O)C(=O)c2ccccc2)cc1C`, which inhibition is on record?
A: Its inhibition is 87.5% (active).

Q: `Cc1cc(C)cc(OCC(=O)O/N=C(\N)Cc2ccc([N+](=O)[O-])cc2)c1` was tested. Which inhibition did it give?
A: The inhibition was 6.24%.

Q: With `COc1ccc(OCCn2ccnc2C)cc1` as the compound, how does the inhibition read?
A: Its inhibition is 3.1%.

Q: How did the inhibition turn out when `CCC(C(=O)OCC(=O)Nc1ccccc1-c1ccccc1)c1ccccc1` (stereo not given) was run?
A: Its inhibition is 20.3% (active).

Q: Which inhibition does the source give for `C[C@H](C(=O)N(C)c1ccccc1)[C@@H](O)c1ccc(Cl)cc1` here?
A: The inhibition was 2.56%.

Q: For `CCC[C@H]1C(=O)CC[C@@]23CCCN2C(=O)CCC[C@@H]13`, which inhibition is on record?
A: The inhibition was -1.01%.

Q: Which inhibition does the source give for `CC(C)(C)c1ccc(C(=O)Nc2cc(Cl)c(Br)cc2C(=O)O)cc1` here?
A: Its inhibition is 19.8% (active).

Q: Which inhibition does the source give for `COc1ccc(-n2c(SCC(=O)NC3CCCC3)nnc2-c2ccncc2)cc1` here?
A: Its inhibition is -6.99%.

Q: For `COc1cc(/C=N/O)cc(Br)c1OS(=O)(=O)c1ccc(C)cc1`, which inhibition is on record?
A: The inhibition was 21.9% (active).

Q: With `COc1ccc(C2CC(c3ccccc3)=NN2C(=O)c2ccc(Cl)c([N+](=O)[O-])c2)cc1` (stereo not given) as the compound, how does the inhibition read?
A: Its inhibition is -1.55%.

Q: `CCCSc1nc(NCc2ccco2)c2c3c(sc2n1)COC(C)(CC)C3` (stereo not given) was tested. Which inhibition did it give?
A: The inhibition was -57.9%.

Q: `COc1cccc(/C=C2\CC3(OC(C)=O)CCCN2C3)c1` (stereo not given) was tested. Which inhibition did it give?
A: Its inhibition is 3.53%.

Q: With `O=C(O)c1cc(S(=O)(=O)N(Cc2ccccc2)c2ccccc2)ccc1Cl` as the compound, how does the inhibition read?
A: Its inhibition is 2.05%.

Q: With `CCN1C(=O)[C@H]2[C@@H](c3ccc(C)cc3)N3C(=O)N(c4cccc(Br)c4)C(=O)[C@@]3(CC)[C@H]2C1=O` as the compound, how does the inhibition read?
A: Its inhibition is 4.57%.

Q: `O=C(OC12CCCN(C1)/C(=C/c1ccccc1)C2)c1ccco1` (stereo not given) was tested. Which inhibition did it give?
A: Its inhibition is 8.44%.

Q: Which inhibition does the source give for `CCOc1ccc(NC(=O)COc2ccc(S(=O)(=O)N3CCCC3)cc2)cc1` here?
A: The inhibition was 4.99%.

Q: With `Cc1ccc(NS(=O)(=O)c2ccc(C)c(NC(=O)COc3ccc4ccccc4c3)c2)c(C)c1` as the compound, how does the inhibition read?
A: The inhibition was 21.2% (active).

Q: Which inhibition does the source give for `CC(C)(C)OC(=O)NCc1cc(F)ccc1/C=C/S(=O)(=O)NCCc1ccccc1` here?
A: Its inhibition is 11.5%.

Q: How did the inhibition turn out when `Cc1cc(C)cc(NC(=O)N2CCC(N(C)CCC(C)C)CC2)c1` was run?
A: The inhibition was 3.06%.

Q: `COC(=O)[C@@]12C[C@@H](CC(=O)NCCCCc3ccccc3)C(=O)N(CCc3ccc(OC)c(OC)c3)C1=CCC(C)(C)C2` was tested. Which inhibition did it give?
A: The inhibition was 20.4% (active).

Q: How did the inhibition turn out when `O=C(CN(CC1CCCO1)C(=O)CNS(=O)(=O)c1ccc(Cl)cc1)NCc1ccccc1` (stereo not given) was run?
A: Its inhibition is 3.32%.

Q: With `CCCCC(=O)NNC(=S)NC(=O)C(c1ccccc1)c1ccccc1` as the compound, how does the inhibition read?
A: The inhibition was 7.07%.

Q: Which inhibition does the source give for `CN(C)CC(=O)N[C@@H]1C[C@@H]2O[C@H](CO)CC[C@@H]2O[C@@H]1CCc1ccc(C#Cc2ccccc2)cc1` here?
A: Its inhibition is 7.99%.

Q: Which inhibition does the source give for `C[C@H](NC(=O)c1nc[nH]c1C(=O)NCC(=O)OC(C)(C)C)c1ccccc1` here?
A: The inhibition was 4.61%.

Q: `C[C@@H]1NC(=O)[C@@]2(C)[C@@H](c3ccccc3)[C@H]3COc4ccccc4[C@@H]3N2C1=O` was tested. Which inhibition did it give?
A: The inhibition was -7.53%.

Q: For `O=C(NCCNc1ccc([N+](=O)[O-])cc1)c1cccc2c(Br)cccc12`, which inhibition is on record?
A: The inhibition was -54.2%.

Q: How did the inhibition turn out when `S=c1[nH]ccn1-c1ccc(Cl)cc1` was run?
A: Its inhibition is -2.53%.

Q: Which inhibition does the source give for `COC(=O)C1CN(CCc2ccccc2)CCS(=O)(=O)N1Cc1ccc(F)cc1` (stereo not given) here?
A: Its inhibition is -11.1%.

Q: How did the inhibition turn out when `CC(CCN1CCC(C(O)(c2ccccc2)c2ccccc2)CC1)Oc1ccc(C(F)(F)F)cc1` (stereo not given) was run?
A: The inhibition was 5.96%.

Q: With `COCc1ccc(C(=O)N2CCc3c([nH]c4ccccc34)C2c2ccccn2)s1` (stereo not given) as the compound, how does the inhibition read?
A: Its inhibition is 9.76%.

Q: Which inhibition does the source give for `O=C(CSc1nc2ccccc2n1Cc1ccccc1)NNC(=S)Nc1ccccc1` here?
A: The inhibition was 12.5%.

Q: How did the inhibition turn out when `Cc1ccc(C)c(NC(=O)CCS(=O)(=O)c2ccccc2)c1` was run?
A: Its inhibition is -11.5%.

Q: With `O=C(c1ccncc1)N1CC[C@H]2[C@H](CCCN2Cc2ccc(F)cc2)C1` as the compound, how does the inhibition read?
A: Its inhibition is -25.2%.

Q: `COc1cccc(NC(=O)C2c3cc(OC)c(OC)cc3C(=O)N(C)C2c2cccnc2)c1` (stereo not given) was tested. Which inhibition did it give?
A: The inhibition was -5.09%.

Q: For `COc1ccc(C(=O)NN2C(=O)C3C(c4ccccc4)C=CC(c4ccccc4)C3C2=O)cc1` (stereo not given), which inhibition is on record?
A: The inhibition was 24.9% (active).

Q: `CCOC(=O)c1csc(NC(=O)C2CCCN(S(=O)(=O)c3ccc(Cl)s3)C2)n1` (stereo not given) was tested. Which inhibition did it give?
A: The inhibition was 10%.

Q: Which inhibition does the source give for `Cn1c(Cc2cccs2)nnc1SCC(=O)Nc1ccccc1` here?
A: The inhibition was -5.09%.

Q: Which inhibition does the source give for `CC(=O)Nc1ccc(N2C(=O)C3C4CC(=O)C(c5ccccc54)C3C2=O)cc1` (stereo not given) here?
A: Its inhibition is -0.65%.

Q: `CC(c1c[nH]c2ccccc12)c1c(-c2ccccc2)n(C)c2ccccc12` (stereo not given) was tested. Which inhibition did it give?
A: Its inhibition is -17.9%.

Q: How did the inhibition turn out when `Cc1cc(Nc2ccccc2)n(C(=O)c2ccc(N)cc2)n1` was run?
A: The inhibition was 21.3% (active).

Q: With `NC(=O)c1ccccc1N(Cc1ccccc1)S(=O)(=O)c1ccccc1` as the compound, how does the inhibition read?
A: Its inhibition is 14.4%.

Q: Which inhibition does the source give for `C=CCN1C(=O)[C@H](CC(=O)NCCCN2CCCC2=O)[C@@]2(C(=O)OCC)CCCC=C12` here?
A: The inhibition was -5.84%.

Q: With `NS(=O)(=O)c1ccc(NC(=O)COC(=O)C2(c3ccc(F)cc3)CCCC2)cc1` as the compound, how does the inhibition read?
A: Its inhibition is 13%.

Q: Which inhibition does the source give for `Cc1ccc(C)c(NS(=O)(=O)c2ccc(OCC(=O)NCc3cccnc3)cc2)c1` here?
A: The inhibition was 5.13%.

Q: How did the inhibition turn out when `Cc1ccc(Cn2cc(COC(=O)N(C)Cc3ccccc3)nn2)cc1` was run?
A: The inhibition was -0.56%.

Q: For `C=C1C(C(C)C)N(C)C2=NC(c3ccccc3)CC(=O)N12` (stereo not given), which inhibition is on record?
A: The inhibition was -17.1%.

Q: `CCOC(=O)[C@@]12CCC3=C1N(CCC3)C(=O)[C@H](CC(=O)N1CCN(C(=O)c3ccco3)CC1)C2` was tested. Which inhibition did it give?
A: The inhibition was 0.02%.

Q: With `Cc1csc(NC(=S)Nc2cccc(Cl)c2)n1` as the compound, how does the inhibition read?
A: The inhibition was 23.1% (active).

Q: Which inhibition does the source give for `CCOC(=O)[C@]12CCCC3=C1N(CCC3)C(=O)[C@@H](CC(=O)N1CCSCC1)C2` here?
A: Its inhibition is 4.75%.

Q: With `COc1ccc(Cn2cc(COC(=O)N(C)Cc3ccccc3)nn2)cc1` as the compound, how does the inhibition read?
A: Its inhibition is 1.83%.

Q: For `COc1cc(C(=S)NCc2ccccc2)cc(Br)c1O`, which inhibition is on record?
A: Its inhibition is 10.6%.
